biological target: T1, cGMP-dependent protein kinase 2 (Homo sapiens) (UniProt Q13237); details: at 1 µM;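 also: mean inhibition of PRKG2 from the GSK PKIS screen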
T1 sequence (whole entry): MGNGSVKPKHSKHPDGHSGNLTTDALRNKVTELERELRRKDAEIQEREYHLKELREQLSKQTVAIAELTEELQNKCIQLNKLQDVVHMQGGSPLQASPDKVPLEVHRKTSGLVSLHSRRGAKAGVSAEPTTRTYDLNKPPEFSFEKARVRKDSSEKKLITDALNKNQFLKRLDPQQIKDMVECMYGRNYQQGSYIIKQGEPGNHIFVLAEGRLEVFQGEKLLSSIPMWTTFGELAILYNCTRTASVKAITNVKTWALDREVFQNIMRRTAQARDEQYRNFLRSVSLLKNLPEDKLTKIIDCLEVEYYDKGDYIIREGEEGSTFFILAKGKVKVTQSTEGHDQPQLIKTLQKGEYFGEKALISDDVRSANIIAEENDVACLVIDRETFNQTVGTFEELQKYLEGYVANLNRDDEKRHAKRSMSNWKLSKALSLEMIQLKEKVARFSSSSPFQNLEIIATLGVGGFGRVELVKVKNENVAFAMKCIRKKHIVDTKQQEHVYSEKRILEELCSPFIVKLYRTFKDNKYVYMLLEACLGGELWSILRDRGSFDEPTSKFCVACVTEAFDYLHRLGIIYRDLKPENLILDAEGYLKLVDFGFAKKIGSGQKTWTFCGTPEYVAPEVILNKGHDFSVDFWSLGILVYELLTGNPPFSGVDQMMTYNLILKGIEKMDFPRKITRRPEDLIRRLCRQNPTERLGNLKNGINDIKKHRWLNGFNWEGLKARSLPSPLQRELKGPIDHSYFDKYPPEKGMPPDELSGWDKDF

Structure (SMILES)	inhibition
CCn1c(-c2nonc2N)nc2c(C#CC(C)(C)O)ncc(OCC3CCNCC3)c21	70.1%
COc1cccc(-n2ncc3c(N/N=C/c4ccncc4)ncnc32)c1	6.05%
CCn1c(-c2nonc2N)nc2c(C#CCN)ncc(OCCCN)c21	74.6%
COc1cccc(COc2cc(-n3cnc4ccccc43)sc2C(N)=O)c1	-0.04%
Fc1ccc(-c2ncn(C3CCNCC3)c2-c2ccnc(Oc3ccccc3)n2)cc1	0.2%
COc1cc(C=NNc2ncnc3c2cnn3Cc2ccccc2)ccc1O	4.01%
Cc1cc(-c2ccco2)cc(C)c1/C=C/c1cncc(-c2nn[nH]n2)c1	-1.21%
CCn1c(-c2nonc2N)nc2c(C#CC(C)(C)O)ncc(OC[C@@H]3CCCN3)c21	76.5%
CCn1c(-c2nonc2N)nc2c(C#CC(C)(C)O)nc(O[C@@H](CN)c3ccccc3)cc21	84.4%
NS(=O)(=O)c1ccc(-c2ccc3c(NC(=O)C4CC4)n[nH]c3c2)cc1	3.29%
NC(=O)c1sc(-n2cnc3cc(C(F)(F)F)ccc32)cc1OCc1ccccc1Br	1.01%
NS(=O)(=O)c1ccc(N/C=C2\C(=O)Nc3ccc4ncsc4c32)cc1	47.9%
Nc1nonc1-c1nc2cnccc2n1C1CCCCC1	80.9%
COc1cc2c(cc1Nc1nc(Nc3ccsc3C(N)=O)c3cc[nH]c3n1)N(C(=O)CN(C)C)CCC2	1.58%

biological target: T2, cAMP-dependent protein kinase catalytic subunit PRKX (Homo sapiens) (UniProt P51817); details: at 0.1 µM
T2 sequence (whole entry): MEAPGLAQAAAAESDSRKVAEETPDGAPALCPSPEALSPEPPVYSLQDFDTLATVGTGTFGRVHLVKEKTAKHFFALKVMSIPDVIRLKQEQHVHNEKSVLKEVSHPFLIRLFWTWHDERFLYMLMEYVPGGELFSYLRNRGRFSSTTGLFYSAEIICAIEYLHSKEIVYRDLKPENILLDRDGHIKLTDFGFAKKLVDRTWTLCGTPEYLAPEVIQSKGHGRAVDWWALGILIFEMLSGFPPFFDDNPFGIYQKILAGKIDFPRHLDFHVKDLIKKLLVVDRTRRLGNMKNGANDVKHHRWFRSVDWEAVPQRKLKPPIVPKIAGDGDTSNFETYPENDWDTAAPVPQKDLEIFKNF

Structure (SMILES)	inhibition
CCn1c(-c2nonc2N)nc2c(C#CC(C)(C)O)ncc(OCC3CCNCC3)c21	45.6%
COc1cccc(-n2ncc3c(N/N=C/c4ccncc4)ncnc32)c1	1.85%
CCn1c(-c2nonc2N)nc2c(C#CCN)ncc(OCCCN)c21	4.23%
COc1cccc(COc2cc(-n3cnc4ccccc43)sc2C(N)=O)c1	1.72%
Fc1ccc(-c2ncn(C3CCNCC3)c2-c2ccnc(Oc3ccccc3)n2)cc1	1.64%
COc1cc(C=NNc2ncnc3c2cnn3Cc2ccccc2)ccc1O	0.31%
Cc1cc(-c2ccco2)cc(C)c1/C=C/c1cncc(-c2nn[nH]n2)c1	0.69%
CCn1c(-c2nonc2N)nc2c(C#CC(C)(C)O)ncc(OC[C@@H]3CCCN3)c21	77%
CCn1c(-c2nonc2N)nc2c(C#CC(C)(C)O)nc(O[C@@H](CN)c3ccccc3)cc21	82.3%
NS(=O)(=O)c1ccc(-c2ccc3c(NC(=O)C4CC4)n[nH]c3c2)cc1	1.26%
NC(=O)c1sc(-n2cnc3cc(C(F)(F)F)ccc32)cc1OCc1ccccc1Br	0.67%
NS(=O)(=O)c1ccc(N/C=C2\C(=O)Nc3ccc4ncsc4c32)cc1	2.57%
Nc1nonc1-c1nc2cnccc2n1C1CCCCC1	3.71%
COc1cc2c(cc1Nc1nc(Nc3ccsc3C(N)=O)c3cc[nH]c3n1)N(C(=O)CN(C)C)CCC2	2.02%

biological target: T2, cAMP-dependent protein kinase catalytic subunit PRKX (Homo sapiens); details: at 1 µM

Structure (SMILES)	inhibition
CCn1c(-c2nonc2N)nc2c(C#CC(C)(C)O)ncc(OCC3CCNCC3)c21	75.7%
COc1cccc(-n2ncc3c(N/N=C/c4ccncc4)ncnc32)c1	2.86%
CCn1c(-c2nonc2N)nc2c(C#CCN)ncc(OCCCN)c21	18.9%
COc1cccc(COc2cc(-n3cnc4ccccc43)sc2C(N)=O)c1	1.42%
Fc1ccc(-c2ncn(C3CCNCC3)c2-c2ccnc(Oc3ccccc3)n2)cc1	1.63%
COc1cc(C=NNc2ncnc3c2cnn3Cc2ccccc2)ccc1O	5.24%
Cc1cc(-c2ccco2)cc(C)c1/C=C/c1cncc(-c2nn[nH]n2)c1	-0.08%
CCn1c(-c2nonc2N)nc2c(C#CC(C)(C)O)ncc(OC[C@@H]3CCCN3)c21	85.4%
CCn1c(-c2nonc2N)nc2c(C#CC(C)(C)O)nc(O[C@@H](CN)c3ccccc3)cc21	88.2%
NS(=O)(=O)c1ccc(-c2ccc3c(NC(=O)C4CC4)n[nH]c3c2)cc1	-1.16%
NC(=O)c1sc(-n2cnc3cc(C(F)(F)F)ccc32)cc1OCc1ccccc1Br	1.17%
NS(=O)(=O)c1ccc(N/C=C2\C(=O)Nc3ccc4ncsc4c32)cc1	6.55%
Nc1nonc1-c1nc2cnccc2n1C1CCCCC1	21.7%
COc1cc2c(cc1Nc1nc(Nc3ccsc3C(N)=O)c3cc[nH]c3n1)N(C(=O)CN(C)C)CCC2	1.29%

biological target: Rho-associated protein kinase 1 (Homo sapiens) (UniProt Q13464); details: at 0.1 µM;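 also: values are mean percent inhibition of ROCK1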
Sequence (Q13464 2-1354 limits assumed): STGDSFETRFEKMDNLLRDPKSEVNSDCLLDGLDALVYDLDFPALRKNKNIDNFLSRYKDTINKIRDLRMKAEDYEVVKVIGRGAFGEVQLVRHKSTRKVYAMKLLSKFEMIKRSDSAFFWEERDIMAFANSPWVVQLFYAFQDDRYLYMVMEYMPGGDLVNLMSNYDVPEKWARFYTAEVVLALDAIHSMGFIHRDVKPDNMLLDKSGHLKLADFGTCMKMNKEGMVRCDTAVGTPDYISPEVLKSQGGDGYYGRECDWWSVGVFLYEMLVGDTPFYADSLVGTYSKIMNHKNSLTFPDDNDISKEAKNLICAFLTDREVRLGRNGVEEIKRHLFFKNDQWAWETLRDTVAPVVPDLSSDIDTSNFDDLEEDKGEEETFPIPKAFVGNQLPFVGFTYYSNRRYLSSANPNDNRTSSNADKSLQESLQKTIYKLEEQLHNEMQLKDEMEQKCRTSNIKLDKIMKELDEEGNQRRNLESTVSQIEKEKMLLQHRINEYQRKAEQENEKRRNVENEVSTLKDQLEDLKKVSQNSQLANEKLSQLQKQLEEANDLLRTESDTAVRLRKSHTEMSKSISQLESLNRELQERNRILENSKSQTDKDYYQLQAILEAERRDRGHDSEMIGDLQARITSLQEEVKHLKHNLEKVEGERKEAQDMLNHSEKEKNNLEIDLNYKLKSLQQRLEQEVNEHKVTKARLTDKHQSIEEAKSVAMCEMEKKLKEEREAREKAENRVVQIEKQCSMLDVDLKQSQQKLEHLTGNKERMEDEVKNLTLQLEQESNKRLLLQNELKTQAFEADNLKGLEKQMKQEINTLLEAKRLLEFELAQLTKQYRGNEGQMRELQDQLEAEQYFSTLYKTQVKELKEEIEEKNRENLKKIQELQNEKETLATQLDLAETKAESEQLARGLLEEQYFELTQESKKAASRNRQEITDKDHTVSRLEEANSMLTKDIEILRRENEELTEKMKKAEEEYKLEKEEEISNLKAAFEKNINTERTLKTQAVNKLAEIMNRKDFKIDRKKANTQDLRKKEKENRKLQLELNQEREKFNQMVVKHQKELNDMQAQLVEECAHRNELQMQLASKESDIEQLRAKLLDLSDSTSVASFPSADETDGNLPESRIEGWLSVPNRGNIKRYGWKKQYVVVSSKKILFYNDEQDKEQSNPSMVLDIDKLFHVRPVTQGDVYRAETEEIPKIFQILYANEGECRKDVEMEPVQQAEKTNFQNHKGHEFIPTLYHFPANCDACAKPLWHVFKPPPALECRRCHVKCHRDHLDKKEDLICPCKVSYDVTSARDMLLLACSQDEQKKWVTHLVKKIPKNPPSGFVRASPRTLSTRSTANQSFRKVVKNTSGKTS

Structure (SMILES)	inhibition
CCn1c(-c2nonc2N)nc2c(C#CC(C)(C)O)ncc(OCC3CCNCC3)c21	1.94%
COc1cccc(-n2ncc3c(N/N=C/c4ccncc4)ncnc32)c1	2.51%
CCn1c(-c2nonc2N)nc2c(C#CCN)ncc(OCCCN)c21	7.73%
COc1cccc(COc2cc(-n3cnc4ccccc43)sc2C(N)=O)c1	-0.06%
Fc1ccc(-c2ncn(C3CCNCC3)c2-c2ccnc(Oc3ccccc3)n2)cc1	0.65%
COc1cc(C=NNc2ncnc3c2cnn3Cc2ccccc2)ccc1O	1.47%
Cc1cc(-c2ccco2)cc(C)c1/C=C/c1cncc(-c2nn[nH]n2)c1	0.84%
CCn1c(-c2nonc2N)nc2c(C#CC(C)(C)O)ncc(OC[C@@H]3CCCN3)c21	1.1%
CCn1c(-c2nonc2N)nc2c(C#CC(C)(C)O)nc(O[C@@H](CN)c3ccccc3)cc21	9.16%
NS(=O)(=O)c1ccc(-c2ccc3c(NC(=O)C4CC4)n[nH]c3c2)cc1	1.11%
NC(=O)c1sc(-n2cnc3cc(C(F)(F)F)ccc32)cc1OCc1ccccc1Br	0.41%
NS(=O)(=O)c1ccc(N/C=C2\C(=O)Nc3ccc4ncsc4c32)cc1	6.26%
Nc1nonc1-c1nc2cnccc2n1C1CCCCC1	31%
COc1cc2c(cc1Nc1nc(Nc3ccsc3C(N)=O)c3cc[nH]c3n1)N(C(=O)CN(C)C)CCC2	5.03%

— ChEMBL document CHEMBL1961873, “Compounds: GSK PKIS; Assays: Nanosyn kinase panel” (2012)
